Screening results: PubChem, several laboratories
Mdm2 MdmX PPI: inhibitors of human Mdm2-MdmX association, primary screen, cell-based, luminescence, split luciferase, SaOS-2, uHTS; Protein Mdm4 (Homo sapiens) + E3 ubiquitin-protein ligase Mdm2 (Homo sapiens), …; SaOS-2 split-luciferase Mdm2/MdmX complementation; inhibition, % at 8 µM; 3% of 330,000 active;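 active = inhibition of at least 50% at 8 µM in the primary screen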
MPTP inh: mitochondrial permeability transition pore inhibitors, primary screen, biochemical, isolated mouse mitochondria, absorbance; Ca2+ swelling absorbance, 30 min; 1.4% of 360,000 active; inhibition, % at 10 µM;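 active = inhibition of 50% or more, scaled per plate between neutral and stimulator controls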
Calb FLC: C. albicans growth inhibition with fluconazole, primary screen, CaCi-2 strain, Alamar Blue fluorescence; 0.57% of 300,000 active; C. albicans CaCi-2 (fluconazole-resistant clinical isolate) + fluconazole, 48 h; growth inhibition, % (concentration not given with the values);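 active = growth inhibition above about 58% in most replicates, limit read from the data, passing the limit was not always enough; inconclusive = exactly half the replicates above a set limit; inactive = most replicates below a set limit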;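 also: all wells also contain fluconazole at 8 µg/ml as a sub-toxic cotreatment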
CSC inhib: cancer stem cell viability inhibitors, primary screen, luminescence. inhibition, % at 7.5 µM. 1.1% of 300,000 active. cancer stem cell-like cells viability. AID 2717, 2010; in the data active = inhibition above about 75%; inconclusive = no clear call, values can overlap the other calls; tested in HMLE shEcad cells
Beta cell apopt: inhibitors of cytokine-induced beta cell apoptosis, primary screen, luminescence; INS-1E cytokine-induced death, ATP luminescence, 48 h; percent of positive-control rescue, neutral wells zero; protection from apoptosis, % (concentration not given with the values); 0.8% of 300,000 active; AID 435005, 2010;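 active = Every replicate reaches about 75%, or at least half do and their mean reaches it too, limit read from the data; inconclusive = At least half of replicates reach the limit but their mean does not; inactive = Under half of replicates reach the limit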;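 also: higher means more ATP so stronger rescue from cytokine killing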
Mdm2 MdmX conf: Mdm2-MdmX complex disruptors, retested hits, confirmation, luminescence, single concentration | inhibition, % at 8 µM | 55% of 10,000 active | Mdm2-MdmX binding, luminescent assay | shares compounds with Mdm2 MdmX PPI | AID 489028, 2010; in the data active = inhibition above about 40%
FLuc counter: full-length luciferase signal inhibition, confirmation, counter-screen for Mdm2/MdmX interaction inhibitor project, cell-based, single concentration, SaOS-2 | shares compounds with Mdm2 MdmX PPI | SaOS-2 full-length luciferase counterscreen, luminescence | inhibition, % at 8 µM | 77% of 6,200 active | AID 504607, 2011;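 active = mean inhibition at 8 µM reaching about 37%, which flags the compound as non-specific, limit read from the data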;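 also: p53-null SaOS-2 cells with luciferase driven by a doxycycline-inducible promoter; compound on cells about two nights before reading with doxycycline added after day one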
A number is an active result. This is a sample that favours compounds with a hit; in the whole collection about 4.8% have one here.

For CCN1CCN(Cc2ccc(NC(=O)c3ccc(C)c(NC(=O)c4csc(-c5ccncc5)n4)c3)cc2C(F)(F)F)CC1 the results were Mdm2 MdmX PPI inactive, MPTP inh inactive, Calb FLC inactive, CSC inhib inactive and Beta cell apopt inactive.
N#Cc1cc2c(nc1SCC(=O)Nc1sc3c(c1C#N)CCC3)CCC2 was read as Mdm2 MdmX PPI inactive, MPTP inh inactive, Calb FLC inactive, CSC inhib inactive and Beta cell apopt inactive.
`COc1ccc(NC(=O)CN(C)C(=O)CN2C(=O)C3CCCCC3C2=O)cc1` (configuration not stated) gave Mdm2 MdmX PPI inactive, MPTP inh inactive, Calb FLC inactive, CSC inhib inactive and Beta cell apopt inactive.
Screening Cc1ccc(/C(N)=N/OC(=O)N2CCOCC2)cc1 returned Mdm2 MdmX PPI 95, MPTP inh inactive, Calb FLC inactive, Mdm2 MdmX conf 51 and FLuc counter 126.
For CCOc1ccc(C(=O)/C=C/Nc2ccc(S(=O)(=O)N=C(N)N)cc2)cc1 the results were Mdm2 MdmX PPI 74, MPTP inh inactive, Calb FLC inactive, CSC inhib inactive, Beta cell apopt inactive and Mdm2 MdmX conf inactive.
`CC1Cc2ccccc2N1C(=O)c1cccnc1` (configuration not stated) gave Mdm2 MdmX PPI inactive, MPTP inh inactive, Calb FLC inactive, CSC inhib inactive and Beta cell apopt inactive.
For CCC(=O)NC(=S)Nc1ccc(NC(=O)c2cc3ccccc3o2)c(OC)c1 the results were Mdm2 MdmX PPI 54.2, MPTP inh inactive, Calb FLC inactive, CSC inhib inactive, Beta cell apopt inactive and Mdm2 MdmX conf inactive.
Screening O=C(c1ccc(C#CC2(O)CCCCC2)cc1)N1CCN(C(c2ccccc2)c2ccccc2)CC1 returned Mdm2 MdmX PPI 57, MPTP inh inactive, Calb FLC inactive, CSC inhib 77, Beta cell apopt inactive and Mdm2 MdmX conf inactive.
Screening COc1ccc(NC(=O)C2(C)Cc3c(-c4ccc5c(c4)OCO5)ccnc3O2)cn1 (configuration not stated) returned MPTP inh inactive.
COc1ccc(CNC(=O)CN2CCN(c3ccc(F)cc3)CC2)cc1 was read as Mdm2 MdmX PPI inactive, MPTP inh inactive, Calb FLC inactive, CSC inhib inactive and Beta cell apopt inactive.
COc1ccc(-c2cc(-c3cccs3)c(C#N)c(SCC(=O)NCc3ccccc3)n2)cc1 was read as Mdm2 MdmX PPI 61.5, MPTP inh inactive, Calb FLC inactive, CSC inhib inactive, Beta cell apopt inactive and Mdm2 MdmX conf inactive.
For COc1ccccc1Nc1nc(N(C)c2ccccc2)nc(N)c1[N+](=O)[O-] the results were Mdm2 MdmX PPI inactive, MPTP inh inactive, Calb FLC inactive, CSC inhib inactive and Beta cell apopt inactive.
`CCOc1ccc2nc(NC(=O)/C=C/c3ccc4c(c3)OCO4)sc2c1` gave Mdm2 MdmX PPI inactive, MPTP inh inactive, Calb FLC inactive, CSC inhib inactive and Beta cell apopt inactive.
Screening COC(=O)C1=C(C)N(Cc2ccccc2)C(=NCc2ccccc2)N[C@H]1c1cccc(C(F)(F)F)c1 returned Mdm2 MdmX PPI 98, MPTP inh inactive, CSC inhib 122, Beta cell apopt 113 and Mdm2 MdmX conf inactive.
For COc1ccc(C=C2SC(=S)NC2=O)cc1 the results were MPTP inh inactive.
`CN(Cc1c(C(=O)N/N=C/c2cccs2)nnn1-c1nonc1N)c1ccccc1` gave Mdm2 MdmX PPI inactive, MPTP inh inactive, CSC inhib inactive and Beta cell apopt inactive.
